Compound activity from PubChem BioAssay.
NS1 inh: qHTS Assay for Inhibitors of Influenza NS1 Protein Function. Potency, µM (series often up to 46.1 µM), for inactives: top-dose activity, positive = more growth. 270,000 compounds, 0.4% hits. AID 2326, 2010; calls by dose curve; note: actives are rising curves; nearly all actives have a fitted effect of over 50% in size
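A cell-based growth assay was used: compounds that relieve NS1-induced slow growth of budding yeast raise OD600. Assay medium was yeast nitrogen base with ammonium sulphate and -URA supplement, pH 6.0, with 2% galactose.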
Pf growth 48h: Primary qHTS for delayed death inhibitors of the malarial parasite plastid, 48 hour incubation. P. falciparum luciferase growth in erythrocytes, 48 h. Potency, µM (titrated, usually from 28.7 µM), inactives show at the highest dose activity change, negative = inhibition, actives largely listed as inhibitors. 310,000 compounds, 5.9% hits. AID 504832, 2011; note: % is set by controls: 0 for no effect and ±100 for the full control effect
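In quantitative HTS format, infected erythrocytes bearing luciferase-reporter parasites were treated for a single generation at 37 C. Luminescence after adding detection reagent served as the growth measure.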
Sm TGR inh: qHTS Assay for the Inhibitors of Schistosoma Mansoni Peroxiredoxins | Schistosoma mansoni thioredoxin glutathione reductase (TGR), Q962Y6 | purified TGR, DTNB reduction, TNB absorbance 405 nm | Potency, µM (highest dose often 114 µM), for the others: top-dose activity change, negative = inhibition, actives largely listed as inhibitors | 360,000 compounds, 3% hits | AID 485364, 2010; note: % is set by controls: 0 for no effect and ±100 for the full control effect; nearly all actives have a fitted effect of over 60% in size
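First, TGR (20 nM dispensed) and NADPH were mixed with compound. Second, a 15 min room-temperature incubation followed. Third, further NADPH and then DTNB were added to start the reaction. Finally, TNB absorbance was monitored kinetically.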
AMA1 RON2 block: qHTS for Inhibitors of AMA1-RON; Towards Development of Antimalarial Drug Lead: Primary Screen; 360,000 compounds, 0.2% hits; AID 720542, 2013; AlphaScreen AMA1-biotinylated RON2 peptide binding; Plasmodium falciparum AMA1 (3D7) - RON2 peptide interaction; Potency, µM (doses to about 58.2 µM), for inactives: at the highest dose activity change, negative = inhibition, usual class: inhibitors;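 note: 0% = vehicle wells and -100% = peptide control; nearly all actives have a fitted effect of over 45% in size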
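AMA1 (3D7) with his tag at 25 nM final met compounds first, then biotinylated RON2 peptide at 25 nM; detection used donor plus acceptor beads, 10 µg/mL apiece, read by AlphaScreen after 30 min at room temperature.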
Pf growth 96h: Primary qHTS for delayed death inhibitors of the malarial parasite plastid, 96 hour incubation; P. falciparum luciferase reporter growth, 96 h; Potency, µM (highest dose often 28.7 µM), inactives show top-dose activity change, negative = inhibition, usual class: inhibitors; 320,000 compounds, 6.9% hits; note: % is set by controls: 0 for no effect and ±100 for the full control effect
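Readout is luminescence from an integrated firefly luciferase in P. falciparum. Red cells, 2% hematocrit and 0.05% parasitemia final, were cultured with compound through two parasite generations (96 hours) at 37 C, 5% CO2.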
Starred values were filed as active, the others as inactive; ? = inconclusive; / = no result given; [ ] = dose if it differs, or a comment. In the library only some 11% were active in any assay of this set; here they are far more common. Unless noted, calls come from the whole dose curve; as a rule, active = well fitted curve in the direction sought with a large enough effect; inconclusive = small, poorly fitted or top-dose-only effect, or another doubt; inactive = no such curve, though single readings can be large; an effect the other way counts as inactive or inconclusive. Potency is the fitted concentration of half-maximal effect.

SMILES	NS1 inh	Pf growth 48h	Sm TGR inh	AMA1 RON2 block	Pf growth 96h
O=C(C1=C(O)C(=O)N(c2nccs2)C1c1ccccc1)c1cc2ccccc2o1 (centres undefined)	-3.7%	108.7%	10µM*	8.5%	146.6%
CCCCc1cc(=O)oc2cc(C)c(CN3CCCC3)c(O)c12	-3.5%	4.15µM*	-5.9%	-11.2%	104.7%
Cc1nnc(SCC(=O)N(C2CCCCC2)C2CCS(=O)(=O)C2)n1C (centres undefined)	/	-20.0%	-4.7%	-0.1%	10.5%
Cc1ccc(C)c(Cn2c(=O)c3c(nc4n3CCN4Cc3ccco3)n(C)c2=O)c1	-8.0%	8.28µM*	-13.0%	-3.8%	?
Oc1cccc(/C=N/Nc2cc(N3CCCC3)nc(N3CCCC3)n2)c1	1.4%	2.94µM*	-9.6%	6.0%	?
CCc1cc(=O)oc2cc(C)cc(OC(C)C(=O)NCCCn3ccnc3)c12 (centres undefined)	-13.0%	10.4µM*	-16.8%	-1.9%	?
Cc1cc(NC(=O)CSc2nc3cc(Cl)ccc3o2)no1	-0.1%	8.28µM*	5.7%	35.8%	56.1%
COc1cc(C(=O)NCCC(C)C)ccc1OCc1ccc(Cl)cc1Cl	0.0%	10.4µM*	1.8%	21.9%	4.65µM*
O=C(COC(=O)Cc1c(Cl)cccc1Cl)NCc1ccco1	/	/	/	-12.2%	/
Cc1ccccc1NC(=O)Cc1nnc(SCC(=O)N2CCOCC2)n1C	10.4%	1.4%	-27.4%	7.4%	-27.0%
COc1ccc(C(=S)N2CCCC2)cc1OC	-0.4%	/	-5.4%	2.9%	-1.9%
C#CCNC(=O)C1=C[C@@H](c2ccc(Br)cc2)C[C@@H](OCCCCO)O1	-4.7%	?	0.0%	-4.7%	8.28µM*
O=C(COC(=O)/C=C/c1cccs1)Nc1nc(-c2ccccc2)cs1	7.3%	-17.6%	22.4µM*	8.8%	?
COc1ccc(NC(=O)CN(C)C(=O)CCNS(=O)(=O)c2ccc(Br)cc2)cc1	-8.1%	-3.5%	-9.4%	23.7%	7.0%
CCCC(=O)Oc1ccc(N(C(=O)CCC)S(=O)(=O)c2cccs2)cc1	/	12.6%	0.2%	10.8%	0.1%
O=c1c2ccccc2c(C=Nc2ccc(O)cc2)c(O)n1-c1nccs1	6.6%	?	-17.9%	2.1%	?
C=CCOc1ccc(/C=N/NC(=O)C(=O)Nc2ccccn2)cc1OC	11.6%	6.6%	-2.3%	10.6%	4.15µM*
O=C(CCl)Nc1cccc(Oc2ccccc2)c1	/	?	11.2µM*	3.9%	4.65µM*
NS(=O)(=O)c1cccc(NC(=O)CCCNC(=O)c2ccc(Cl)cc2)c1	1.6%	10.8%	0.8%	38.2%	1.0%
O=C(CCCC(=O)N(CC(=O)NC1CCCCC1)c1ccccc1F)Nc1ccccn1	1.8%	-9.3%	-4.1%	-9.0%	?
COc1ccc(N2CCN(C(=O)c3nn(C)c4c3CS(=O)(=O)c3ccccc3-4)CC2)cc1	4.8%	-7.6%	4.1%	-9.6%	6.5%
O=C(NCc1ccco1)c1ccc(F)c(S(=O)(=O)N2CCCCC2)c1	9.1%	?	-27.0%	0.0%	?
CCN(CC(=O)Nc1c(F)cccc1F)C(=O)c1ccc(N2CCOCC2)c([N+](=O)[O-])c1	/	13.8%	44.7µM*	-8.8%	?
CNC(=O)c1nnsc1S(=O)c1ccc(Cl)cc1 (centres undefined)	/	14.7µM*	0.316µM*	0.0%	?
Cc1cccc(-c2nc3c(c(SCC(=O)N4CCOCC4)n2)Cc2c(CO)cnc(C)c2O3)c1	18.5%	5.86µM*	22.4µM*	-0.3%	58.9%
SMILES	NS1 inh	Pf growth 48h	Sm TGR inh	AMA1 RON2 block	Pf growth 96h
O=[N+]([O-])c1ccc(Sc2cccc[n+]2[O-])c2nonc12	-66.1%	2.94µM*	0.282µM*	11.9%	0.828µM*
COc1cc(NC(=O)CCc2nnc3ccc(N4CCC(C)CC4)nn23)cc(OC)c1	3.7%	-16.2%	3.2%	-6.7%	1.85µM*
C/C(=N\N1CCCCCC1)c1c(O)n(C2CCCCC2)c(=O)[nH]c1=O	0.8%	?	17.0%	-12.0%	13.1µM*
COc1ccc(-c2c(C#Cc3ccsc3)c3cc(-c4ccc5cc[nH]c5c4)ccc3n2C)cc1	/	/	/	-9.3%	/
CC1Cc2nc(SCC(=O)NCC3CCCO3)n(C)c(=O)c2S1 (centres undefined)	3.8%	?	-5.0%	-1.5%	-15.8%
N#CC1=C(N)N(c2ncn[nH]2)C2=C(C(=O)CCC2)C1c1ccccc1 (centres undefined)	/	?	-4.3%	8.5%	22.1%
CC(=O)c1ccc(N2CCN(C(=O)c3ccc(C(=O)c4ccccc4)cc3)CC2)cc1	/	-1.9%	-14.5%	8.1%	5.22µM*
CCc1cc(=O)oc2c(CN3CCN(C)CC3)c(O)ccc12	?	0.0%	6.1%	1.8%	-8.1%
CCN1CCc2c(sc(NC(=O)c3ccc(S(=O)(=O)N(CC)c4ccccc4)cc3)c2C(N)=O)C1	12.6%	?	-11.5%	-10.6%	13.1µM*
c1ccc(N/N=C(\Cc2ncc[nH]2)c2ccccc2)cc1	/	?	-32.9%	53.6%	9.28µM*
CCN1C(=O)c2cccc3c(S(=O)(=O)N(C(=O)c4cccnc4)c4ccc(OC)cc4)ccc1c23	7.6%	?	0.9%	72.8%	?
O=C1/C(=C/c2ccco2)CCc2ccccc21	-2.0%	338.4%	?	-16.6%	?
COc1ccccc1-n1ccnc1SCC(=O)NCc1ccco1	/	?	?	-1.5%	10.4µM*
Cc1ccc(-c2nc(NC(=O)CSc3ncnc4sc5c(c34)CCC(C)C5)ns2)cc1 (centres undefined)	/	/	0.4%	/	/
COc1ccc(NC(=O)CNc2ccccc2N2CCCC2=O)cc1S(=O)(=O)N1CCOCC1	/	?	-11.9%	5.2%[11.6 µM]	?
CCCCC(=O)NCc1nc2cccnc2n1Cc1ccc(OC)cc1	/	/	-0.5%	/	/
CCCCn1c(N)c(N(Cc2ccccc2OC)C(=O)C(C)Oc2ccc(Br)cc2)c(=O)[nH]c1=O (centres undefined)	/	/	/	3.2%[11.6 µM]	/
CN1c2ccccc2N(C)C1(C)c1ccccc1	?	2.33µM*	44.7µM*	?	-0.1%
COc1ccccc1CN1C[C@@H]2C[C@@H](C3=Cc4cccc(OC)c4OC3)N3CCC[C@@]23C1=O	-3.7%	4.65µM*	-30.1%	-2.9%	15.4%
CCN(CC)C(=O)CSc1nc2c(sc(=S)n2CC)c(=O)n1-c1ccccc1	-3.8%	/	4.9%	8.4%	?
Cc1ccccc1N1CCN(C2CCCN(C(=O)c3snnc3C)C2)CC1 (centres undefined)	0.9%	-9.4%	-35.8%	13.3%	-3.6%
